Source: PubChem BioAssay AID504332 (National Center for Advancing Translational Sciences (NCATS), 2011)
In all, about 350,000 compounds went through this assay and about 31,000 (8.9%) were called active. Entries that show only a call come without a potency. Inconclusive results (about 15%) are left out. Calls follow the shape of the dose curve; as a rule, active = well fitted inhibition curve with a large enough effect; inconclusive = small, poorly fitted or top-dose-only effect; inactive = no such curve, though single readings can be large or run the other way. For the sample, actives were picked, then their nearest neighbours and some compounds at random.

biological target: Histone-lysine N-methyltransferase EHMT2 (Homo sapiens) (UniProt Q96KQ7); assay: qHTS Assay for Inhibitors of Histone Lysine Methyltransferase G9a; settings: G9a H3K9 monomethylation, AlphaScreen, 2 h; series mostly up to 59 µM; also: nearly all actives have a fitted effect of over 75% in size
In short: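 Step 1: enzyme (final 20 nM) with compound, 15 min RT. Step 2: substrate peptide 500 nM and SAM 20 uM, 2 h RT. Step 3: anti-H3K9me1 antibody and AlphaScreen beads, 10 min, then plate read.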
Potency is read from the fitted curve at half-maximal effect.

Chain of Histone-lysine N-methyltransferase EHMT2 (Homo sapiens) (Q96KQ7 913-1193 limits assumed): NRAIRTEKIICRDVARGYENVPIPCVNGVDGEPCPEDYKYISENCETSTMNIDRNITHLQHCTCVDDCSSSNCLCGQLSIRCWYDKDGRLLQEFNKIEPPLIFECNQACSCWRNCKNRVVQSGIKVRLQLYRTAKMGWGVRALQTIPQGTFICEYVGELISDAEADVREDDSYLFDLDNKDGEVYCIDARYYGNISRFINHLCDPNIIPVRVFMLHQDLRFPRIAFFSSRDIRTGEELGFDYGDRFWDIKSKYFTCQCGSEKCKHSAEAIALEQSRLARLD

| SMILES | Potency | activity, negative = inhibition |
| --- | --- | --- |
| Cc1cc(-c2ccccc2)n2nc(-c3ccccc3)cc2n1 | inactive | – |
| CCNS(=O)(=O)c1cc(-c2nnc(Nc3cccc(C(F)(F)F)c3)c3ccccc23)ccc1C | inactive | – |
| O=C(COC(=O)CNC(=O)C1CCCCC1)NCc1ccccc1 | – | 3.72% [at 12.7 µM] (inactive) |
| O=C1Nc2cc(C(=O)N3CCN(c4ccc(F)cc4)CC3)ccc2NC1CSCc1cccc(F)c1 (stereo not drawn) | 10 µM (active) | – |
| Cc1cccc(N2CCN(S(=O)(=O)c3ccc4[nH]c5c(c4c3)CCCCC5)CC2)c1C | inactive | – |
| CC(C)(C)OC(=O)NCCCCCNC(=O)c1[nH]cnc1C(=O)Nc1nccs1 | – | 3.9% [at 0.501 µM] (inactive) |
| COCCNc1ccc(-c2n[nH]c(=O)c3ccccc23)cc1[N+](=O)[O-] | inactive | – |
| COCCNC(=O)/C(C#N)=C/c1cccc(OCc2ccccc2)c1 | inactive | – |
| COc1ccc(S(=O)(=O)N2CCN(c3ccc(F)cc3)CC2)cc1-c1noc(C)n1 | inactive | – |
| CCC(=O)Nc1ccc(C(=O)N2CCN(C(=O)c3ccco3)CC2)cc1 | – | 23.7% [at 102 µM] (inactive) |
| O=C(COc1ccccc1Cl)Nc1ccc2nc(SCC(=O)N3CCCC3)sc2c1 | inactive | – |
| Cc1c(CN2CCCCC2)c(O)n(CCO)c(=O)c1C#N | 50.1 µM (active) | – |
| O=C1Nc2ccccc2/C1=C/c1ccnc2ccccc12 | inactive | – |
| Cc1cc(C(C)(C)C)cc(S(=O)(=O)Nc2ccc(C(=O)O)cc2)c1C | inactive | – |
| Cc1nn(Cc2ccc(F)cc2)c(C)c1NC(=O)c1cc(CC(C)C)on1 | inactive | – |
| O=C(NC1CC(=O)N(c2ccc(F)cc2)C1)c1cccs1 (stereo not drawn) | inactive | – |
| CC(C)C(=O)Nc1oc(-c2ccccc2)cc1C#N | – | 3.52% [at 102 µM] (inactive) |
| Clc1cccc(N=C2NN=C(c3ccc4c(c3)OCCO4)CS2)c1 | 14.1 µM (active) | – |
| Cc1cc(C(C)(C)C)cc(C)c1N | inactive | – |
| O=C(NNC(=O)c1cc(-c2ccccc2Cl)nc2ccccc12)c1csc(N2CCOCC2)n1 | – | 10% [at 2.33 µM] (inactive) |
| CCOC(=O)c1oc2c(CN3CCN(CCO)CC3)c(O)c(CC)cc2c(=O)c1-c1nc2ccccc2s1 | 17.8 µM (active) | – |
| Cc1noc(C)c1COc1ccccc1C(=O)N(C)CC(=O)Nc1cccc(F)c1 | inactive | – |
| CC(=O)Nc1cc(C(=O)O)ccc1S(=O)(=O)c1ccc(Cl)cc1 | 50.1 µM (active) | – |
| COc1cccc(/C=N/NC(=O)c2[nH]nc3c2CCc2ccccc2-3)c1O | 50.1 µM (active) | – |

| SMILES | Potency | activity, negative = inhibition |
| --- | --- | --- |
| COc1ccc(OC)c(NC(=O)CSc2nc3ccccc3nc2N2CCCCC2)c1 | inactive | – |
| O=C(Cn1ncc2c3ccccc3n(Cc3ccccc3)c2c1=O)NC1CCCCCC1 | inactive | – |
| O=c1cc(CO)oc(C(Nc2cccc([N+](=O)[O-])c2)c2ccccn2)c1O (stereo not drawn) | 0.794 µM (active) | – |
| C/C(=N\NC(=O)COc1c(C)cccc1C)c1cccs1 | inactive | – |
| CC/C(O)=N\S(=O)(=O)c1ccc(N=NN(C)C)cc1 | inactive | – |
| Oc1ccccc1CN1CCN(C(c2ccccc2)c2ccccc2)CC1 | 28.2 µM (active) | – |
| CCOCCCNC(=O)C(NC(=O)Cc1c[nH]c2ccccc12)c1ccc(OC)cc1 (stereo not drawn) | inactive | – |
| COc1ccc(CCn2c(-c3ccco3)nc3nc4ccccc4nc32)cc1OC | – | -36.8% [at 12.7 µM] (inactive) |
| COc1ccc(OC)c(S(=O)(=O)N2CCCC(C(=O)N3CCC(C(N)=O)CC3)C2)c1 (stereo not drawn) | inactive | – |
| Cc1ccc(NC(=S)N(CCN(C)C)Cc2cccs2)cc1C | inactive | – |
| CC(C)(C)NC(=O)CSc1nnc(NC(=O)CCc2ccccc2)s1 | inactive | – |
| O=C(Nc1nc(-c2ccco2)c(-c2ccco2)s1)c1ccco1 | – | 16.3% [at 2.33 µM] (inactive) |
| CCCCN(C)S(=O)(=O)c1ccc(C(=O)Nc2sc3c(c2C(N)=O)CC(C)(C)NC3(C)C)cc1 | inactive | – |
| CC(=O)Nc1ccc(/C=N/NC(=O)c2cccs2)cc1 | inactive | – |
| Cc1cc(/C=C2/C(=N)N3C(=NC2=O)SN=C3S(C)(=O)=O)c(C)n1-c1ccccc1 | 35.5 µM (active) | – |
| Cc1nc(CN(C)C(=O)CC2C(=O)NCCN2Cc2ccc(F)cc2)cs1 (stereo not drawn) | 44.7 µM (active) | – |
| COc1ccc(C(C[N+](=O)[O-])n2nc(C)cc2C)cc1 (stereo not drawn) | 6.31 µM (active) | – |
| Cc1ccccc1OCC(=O)Nc1c(C(=O)Nc2ccccc2F)oc2ccccc12 | inactive | – |
| CCc1ccc(NC(=O)c2cnc3c(-c4ccccc4)c(C)nn3c2C)cc1 | inactive | – |
| O=C(N/N=C/c1c[nH]c2ccccc12)c1ccccc1O | inactive | – |
| Cc1ccc(NC(=O)N2CCC(c3nc4c(nnn4Cc4c(F)cccc4Cl)c(=O)[nH]3)CC2)cc1 | inactive | – |
| O=C(COc1ccccc1O)NC1CCCC1 | inactive | – |
| CN(c1ccccc1)S(=O)(=O)c1cccc(C(=O)NNC(=O)c2ccncc2)c1 | inactive | – |
| Cc1cc(C)cc(NC(=O)CSc2nc3nccnc3c(=O)n2CCc2c[nH]c3ccccc23)c1 | inactive | – |

| SMILES | Potency | activity, negative = inhibition |
| --- | --- | --- |
| O=C(CSc1nc2ccccc2nc1Cc1ccccc1)N1CCCCC1 | inactive | – |
| N[C@@H](Cc1ccccc1)C(=O)N1CCOCC1 | – | 11.6% [at 2.33 µM] (inactive) |
| O=C(Nc1ccc2c(c1)nc1n2CCCCC1)c1cc(S(=O)(=O)N2CCOCC2)ccc1Cl | inactive | – |
| CCCOc1ccccc1C(=O)NCCCC(=O)O | inactive | – |
| O=c1cc(-c2ccccc2)[nH]c2cc(F)ccc12 | – | 1.07% [at 102 µM] (inactive) |
| Cc1ccccc1NC(=O)NCC1CCN(Cc2cccc(Cl)c2)CC1 | – | 2.62% [at 2.33 µM] (inactive) |
| Cn1cnc([N+](=O)[O-])c1Nc1ccccc1O | 25.1 µM (active) | – |
| O=C(O)c1cccc2c1C(=O)N(C1CCCC1)C2 | inactive | – |
| Cc1ccc(S(=O)(=O)CC(=O)Nc2nnc(C)s2)cc1 | – | -6.86% [at 102 µM] (inactive) |
| Cc1ccccc1CN1CCC(CNC(=O)c2c(C)oc3ncnc(N4CCCCC4)c23)CC1 | inactive | – |
| O=C(CCn1c(=O)[nH]c2ccccc2c1=O)NCCCN1CCN(c2cccc(Cl)c2)CC1 | inactive | – |
| O=C(COC(=O)c1ccccc1)Nc1cccc(S(=O)(=O)N2CCOCC2)c1 | inactive | – |
| CCSc1nsc(NC(=O)Nc2ccccc2OC)n1 | inactive | – |
| CCOC(=O)c1ccccc1NC(=O)c1nn(-c2ccc(OC)c(Cl)c2)c(=O)c2c1c1ccccc1n2C | inactive | – |
| Cc1ccc(C)c(NC(CC(=O)c2ccccc2)C(=O)OCC(=O)c2cccs2)c1 (stereo not drawn) | 28.2 µM (active) | – |
| COc1ccc(CCNc2ncnc3c2cnn3-c2ccc(C)cc2)cc1 | inactive | – |
| CC(OC(=O)c1ccccc1N1C(=O)C2C3CCC(C3)C2C1=O)C(=O)c1ccccc1 (stereo not drawn) | inactive | – |
| O=C(CN1CCN(Cc2ccc(Cl)cc2)C1=O)NCc1ccc(F)cc1 | inactive | – |
| O=C(/C=C/c1ccco1)Nc1cccc(-c2nc3ccccc3[nH]2)c1 | 25.1 µM (active) | – |
| COc1ccc(NC(=O)CSc2nc(SC)ns2)c(OC)c1 | inactive | – |
| COc1ccccc1CNc1nc(-c2c(C)noc2C)nc2ccccc12 | – | -6.92% [at 0.501 µM] (inactive) |
| Cc1cccc(-n2ncc(Cl)c(Cl)c2=O)c1 | inactive | – |
| CNc1nnc(-c2ccco2)s1 | inactive | – |
| CCCCOC(=O)CSc1ncnc2sc3c(c12)CCC(C)C3 (stereo not drawn) | inactive | – |

| SMILES | Potency | activity, negative = inhibition |
| --- | --- | --- |
| Cc1cccc(NC(=S)NCCc2ccc(Cl)cc2)c1C | inactive | – |
| COc1ccc(Cc2nnc(SCC(=O)Nc3ccc(C)c(Cl)c3)[nH]c2=O)cc1 | inactive | – |
| CCn1c(=O)c(=O)n(CC)c2cc(N3CCCCC3)c(NC(=O)c3cccc(F)c3)cc21 | inactive | – |
| O=C(COC(=O)/C=C/c1ccc(OC(F)F)cc1)NC1CCCCC1 | inactive | – |
| CC1(c2ccc(Cl)cc2Cl)NC(=O)N(CC(=O)Nc2cccnc2Cl)C1=O (stereo not drawn) | – | -2.03% [at 102 µM] (inactive) |
| NC(=S)N/N=C/c1ccc([N+](=O)[O-])cc1 | inactive | – |
| Cc1ccc(C(=O)NCCNS(=O)(=O)c2ccccc2)cc1 | inactive | – |
| COc1cccc(/C=N\NC(=O)C2=NNC(=O)C2C)c1O (stereo not drawn) | inactive | – |
| O=C(N/N=C/C=C/c1ccco1)c1cccs1 | 12.6 µM (active) | – |
| O=C(NC1CCCC1)C(c1ccco1)N(C(=O)c1ccco1)c1ccc(F)cc1 (stereo not drawn) | inactive | – |
| Cc1ccccc1-n1nc(C)c2c1N=C1C(Cl)=CC(Cl)=CN1C2c1ccc(C(=O)O)cc1 (stereo not drawn) | 25.1 µM (active) | – |
| CCn1c(SCC(=O)NNC(=O)c2ccc(OC)cc2)nnc1C(C)C | inactive | – |
| CCOc1ccccc1NC(=O)Cn1c(=O)n(Cc2ccco2)c(=O)c2sc3ccccc3c21 | inactive | – |
| Cc1cc2oc(C(=O)N(Cc3ccc(Cl)cc3)Cc3ccco3)c(C)c2cc1Cl | inactive | – |
| CCOc1ccc(NC(=O)CN(C)C(=O)COc2cccc(CC)c2)cc1OCC | – | -17.2% [at 0.501 µM] (inactive) |
| CCc1cc(C(c2ccccc2OC)N2CCOCC2)c(NC(=O)c2ccccc2)s1 (stereo not drawn) | – | 7.98% [at 0.501 µM] (inactive) |
| CN(CC(=O)Nc1cccc(F)c1)C(=O)C1CSC2(C)CCC(=O)N12 (stereo not drawn) | inactive | – |
| COc1ccc(NC(=O)CS(=O)(=O)c2ccccc2)cc1 | inactive | – |
| CCOc1c(OC)cccc1C(=O)NCC1(c2ccccc2)CCCC1 | inactive | – |
| CCOc1ccc(CN2CCN(Cc3c[nH]c4ccccc34)CC2)cc1 | – | 25.4% [at 2.33 µM] (inactive) |
| CCCN(CCC)CCNC(=O)c1ccc2c(c1)NC(=O)C(CS(=O)(=O)Cc1cccc(Br)c1)N2 (stereo not drawn) | 25.1 µM (active) | – |
